# Where “and” joins values, the source holds several entries; their conditions need not be identical. Equal entries are not always repeated. Screen size: about 290,000 compounds; about 260 (0.09%) were called active. The sample holds actives, similar compounds and a random draw of the others, so the mix is not that of the screen. Cut-off read from the data, not from the text of the source: active = inhibition above about 50%; inactive = the rest. Measured potencies and affinities stand elsewhere.
# Target: Kappa-type opioid receptor (Homo sapiens) (UniProt P41145)
# Experiment: KOR antagonists, beta-arrestin recruitment, cell-based, luminescence, uHTS (AID 1778)
# Settings: antagonist mode, stronger effect = higher value; at 10 µM unless noted
# Chain of Kappa-type opioid receptor (Homo sapiens) (P41145 whole entry, looked up): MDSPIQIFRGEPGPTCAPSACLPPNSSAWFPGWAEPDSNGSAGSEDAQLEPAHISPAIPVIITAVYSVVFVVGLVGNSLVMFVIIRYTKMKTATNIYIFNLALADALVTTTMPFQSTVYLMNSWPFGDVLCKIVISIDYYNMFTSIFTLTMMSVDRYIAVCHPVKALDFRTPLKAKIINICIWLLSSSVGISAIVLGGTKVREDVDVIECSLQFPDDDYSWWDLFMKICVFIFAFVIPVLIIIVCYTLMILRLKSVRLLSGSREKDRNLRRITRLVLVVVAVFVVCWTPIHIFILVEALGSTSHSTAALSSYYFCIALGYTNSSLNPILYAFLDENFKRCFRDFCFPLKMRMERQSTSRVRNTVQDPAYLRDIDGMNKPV
row,Structure (SMILES),inhibition
1,COc1cccc(CN2CCN(C(=O)c3oc4c(F)cccc4c3C)CC2=O)c1,-26.9% [at 20 µM] (inactive)
2,Cc1cc(C)cc(N2C(N)=NC(N)=NC2c2ccccc2F)c1 (centres undefined),1.5% (inactive)
3,CC(C)Oc1cccc(C(=O)N/N=C/c2ccoc2)c1,-11.1% (inactive)
4,CC(C)(C)C1CCc2c(sc(NC(=O)c3cccs3)c2C(N)=O)C1 (centres undefined),-55.5% (inactive)
5,Oc1[nH]c2ccccc2c1C=Nc1ccc2c(c1)OCO2,-33.1% (inactive)
6,C/C(=N\NC(=O)c1ccccn1)C12CC3CC(CC(C3)C1)C2,-17.6% (inactive)
7,C/C(=N\NC(=O)c1c[nH]c2ccccc12)c1ccccn1,21.4% (inactive)
8,O=C(CC1C(=O)NCCN1Cc1ccccc1C(F)(F)F)NCCc1ccccn1 (centres undefined),-9.9% [at 20 µM] (inactive)
9,O=C(NCc1cccnc1)C1c2ccccc2C(=O)N1C1CCCCCC1 (centres undefined),-16.6% (inactive)
10,O=[N+]([O-])c1ccccc1OC/C(=N\O)c1ccccc1,13.6% (inactive)
11,C/C=N/NC(=O)CCNC(=O)c1ccccc1,-40% (inactive)
12,COC(=O)CC(N)c1ccc(OC)c2ccccc12 (centres undefined),15.2% (inactive)
13,CCN(CC)C(=O)Sc1cccc2cccnc12,19.2% (inactive)
14,O=C(CCc1ccccc1)Nc1nnc(-c2ccc3c(c2)OCCO3)o1,11.2% (inactive)
15,Cc1ccc(-c2nnn(CC(=O)N(c3ccccc3)C(C(=O)NC3CCCC3)c3ccncc3)n2)o1 (centres undefined),5.7% (inactive)
16,C=CCn1c(O)c(N=NC(=S)Nc2ccc(OC)cc2)c2ccccc21,44.9% (inactive)
17,CCOc1cccc(C(=O)N(Cc2cccc(F)c2)C2CCS(=O)(=O)C2)c1 (centres undefined),-33.2% (inactive)
18,Cc1ccc(NS(=O)(=O)c2cccc3cccnc23)c(Cl)c1,19.4% (inactive)
19,Cc1ccnc(NC(=O)CCC(=O)N(CC(=O)NC2CCCCC2)CC2CCCO2)c1 (centres undefined),11% (inactive)
20,COc1ccc(/C=C(/C(=O)c2cccs2)N2C=CC=CC2=C(C#N)C#N)cc1,-7.8% (inactive)
21,O=C(Nc1nnc(-c2ccc3c(c2)OCCO3)o1)c1ccc(Cc2ccccc2)cc1,51.8% (active)
22,COc1cc(-c2[nH]ncc2CN2CCN(Cc3cccs3)CC2)cc(OC)c1OC,-18.5% (inactive)
23,CN(C)S(=O)(=O)c1cccc(N=c2scc(-c3ccc4c(c3)NC(=O)CO4)n2CC2CCCO2)c1 (centres undefined),-17.4% (inactive)
24,COC(=O)c1ccc(N/N=C/c2cc([N+](=O)[O-])cc(OC)c2O)cc1,-4.6% (inactive)

row,Structure (SMILES),inhibition
1,CCCC(=O)OCCNc1cc(SCc2ccco2)c2nonc2c1[N+](=O)[O-],9.3% (inactive)
2,Cc1nc(CSc2ccc(Cl)cc2)cs1,1.3% (inactive)
3,Oc1c(C(c2ccccc2Cl)N2CCCC2)ccc2cccnc12 (centres undefined),57.9% (active)
4,CN(C)CC(CCC(CN(C)C)C(=O)c1ccccc1)C(=O)c1ccccc1 (centres undefined),83.9% (active)
5,O=C(/C=C/c1ccc([N+](=O)[O-])cc1)Oc1ccc(/C=N/NC(=O)c2ccncc2)cc1,-27.5% (inactive)
6,COc1ccc(C(=O)NC2CC3CCCC(C2)N3Cc2ccccc2)cc1 (centres undefined),26.9% (inactive)
7,Oc1ccc(N=Nc2ccccc2C(F)(F)F)c2cccnc12,29.5% (inactive)
8,Cc1ccc(C)c(NC(=S)NC(NC(=O)OCc2ccccc2)C(Cl)(Cl)Cl)c1 (centres undefined),-2% (inactive)
9,Cc1ccc(Nc2cc(C)nn2-c2nc(C)cc(C)n2)cc1,2% (inactive)
10,C/C(=N\NC(=O)C1COc2ccccc2O1)c1cccs1 (centres undefined),-9.2% (inactive)
11,Cn1c(CNC(=O)c2ccco2)nnc1SCC(=O)c1ccccc1,0.9% (inactive)
12,Cc1cc(NC(=O)c2cc(C3CC3)on2)n(-c2ccccc2)n1,-9.5% (inactive)
13,N#Cc1ccc(C(=O)Nc2nnc(-c3cccs3)o2)cc1,-5.8% (inactive)
14,Cc1ccc(S(=O)(=O)N2CCOCC2)cc1C(=O)NC1CCSc2ccccc21 (centres undefined),27.2% (inactive)
15,CCCSc1cc(NCCOC(C)=O)c([N+](=O)[O-])c2nonc12,-12.8% (inactive)
16,COc1ccc(NC(=O)CSc2nnnn2-c2ccc(OC)cc2)cc1,-1.3% (inactive)
17,Cc1ccc(NC(=O)c2cc(N3C(=O)C=CC3=O)ccc2N2CCOCC2)cc1Cl,-45.3% (inactive)
18,CCCN1C(=O)/C(=C\C=C2/Sc3ccccc3N2CC)SC1=S,-42.6% [at 20 µM] (inactive)
19,COc1cc2c(cc1OC)C1(CCCC1)CNC2C (centres undefined),7.4% (inactive)
20,O=C(Nc1ccc(CN2CCS(=O)(=O)CC2)cc1)c1ccccc1,0.1% (inactive)
21,O=C(Nc1ccc(NC(=O)c2ccccc2Cl)nc1)c1ccco1,-2% (inactive)
22,CCOc1ccc2nc(N3C(=O)/C(=C/c4ccccc4)NC3=S)sc2c1,13.6% (inactive)
23,Cc1c(NC(=S)Nc2ccccc2C(F)(F)F)cccc1[N+](=O)[O-],5.9% (inactive)
24,O=C(O)CSc1cccc2cccnc12,-59.2% (inactive) and -13% (inactive)

row,Structure (SMILES),inhibition
1,COc1ccc(C)cc1N(C(=O)c1ccco1)C(C(=O)NC1CCCC1)c1ccc(N2CCOCC2)cc1 (centres undefined),5.8% (inactive)
2,N#Cc1ccc(CN2CCN(C(=O)c3ccccc3)CC2)c(Cl)c1,-1.5% (inactive)
3,O=[N+]([O-])c1ccc(Nc2ccccc2)c2nonc12,7.5% (inactive)
4,N#CC(=C1N=c2ccccc2=N1)c1c(O)[nH]c2ccccc12,-33.6% (inactive)
5,Oc1c(CN2CCCCC2)cc(Br)c2cccnc12,-1.9% (inactive)
6,O=C(O)c1nnn(-c2cc(C(F)(F)F)cc(C(F)(F)F)c2)c1-c1ccccc1,7.9% (inactive)
7,C#CCOCCOCCOCCNc1nc(N2CCN(C(=O)[C@H](Cc3ccc(O)cc3)n3cc([C@@H](N)CC(C)C)nn3)CC2)nc(N2CCN(C(=O)[C@H](Cc3cc4ccccc4[nH]3)n3cc([C@@H](N)CC(C)C)nn3)CC2)n1,10.8% (inactive)
8,C/C(=N\NC(=O)c1cc(Br)ccc1O)c1cccs1,-5.5% (inactive)
9,Oc1c(CN2CCN(c3ccccc3)CC2)cc(Br)c2cccnc12,64% (active)
10,CC(=O)NC1CC2CCCC(C1)N2Cc1ccc(C)cc1 (centres undefined),-10% (inactive)
11,CC1(C)CNC(=O)CC(C)(C)N1O,8.7% (inactive)
12,N#CC(C#N)=C1C=CC=CN1/C(=C\c1ccccc1Cl)C(=O)c1ccccc1,26.8% (inactive)
13,COc1cc(Br)cc(-c2nc3c(c(=O)[nH]c(=O)n3Cc3ccccc3)n2C)c1O,7.6% (inactive)
14,CC1(C)CC(=O)CC(=Nc2ccc3[nH]c(=O)[nH]c3c2)C1,17.9% (inactive)
15,Cc1cc(OCC(=O)Nc2ccc(S(=O)(=O)N3CCN(C)CC3)cc2)ccc1Br,3.2% (inactive)
16,C/C(=N\NC(=O)COc1ccccc1-c1ccccc1)c1ccc(O)cc1O,-14.4% (inactive)
17,C(=C\c1ccccc1)/CSc1ccccn1,-4.7% (inactive)
18,COc1cccc(Cn2c(=O)c3[nH]cnc3n(-c3ccccc3C)c2=O)c1,7.3% (inactive)
19,COCCN=c1scc(-c2cc(OC)c(OC)c(OC)c2)n1/N=C/c1c(C)[nH]c2ccccc12,26.6% (inactive)
20,Oc1c(N=Nc2ccc(F)cc2)ccc2ccccc12,7.2% [at 20 µM] (inactive)
21,O=C(/C=C/c1cccc([N+](=O)[O-])c1)c1cccs1,14.1% (inactive)
22,COc1ccc(N(CC(=O)Nc2ccc(S(=O)(=O)N3CCOCC3)cc2)S(=O)(=O)c2ccccc2)cc1,-0.6% (inactive)
23,O=C1/C(=C/c2cccnc2)SC(=S)N1c1ccc(O)cc1,30.3% (inactive)
24,CCCCC(CC)C(=O)NCc1ccc(F)cc1 (centres undefined),8% (inactive)

row,Structure (SMILES),inhibition
1,COC(=O)c1cn(NC(=O)/C=C/c2cc(OC)ccc2OC)c(=O)c2ccccc12,-8.8% (inactive)
2,Cc1cn(-c2cc(C(=O)Nc3ccc(C)c(NC(=O)N4CCNC4=O)c3)cc(C(F)(F)F)c2)cn1,-20% (inactive)
3,N#CC1=C(N)Oc2n[nH]c(-c3ccccc3)c2C1c1cccc(OC(=O)N2CCOCC2)c1 (centres undefined),15.5% (inactive)
4,C=CCN1C(=O)/C(=C\C=C2\N(C)c3ccccc3C2(C)C)SC1=S,3.2% (inactive)
5,CCOc1cc(CNC2CCCC2)cc(Cl)c1OCc1ccc(F)cc1,-17.1% (inactive)
6,COc1ccc(C(=O)N/N=C(\C)c2ccccn2)cc1OC,95% (active)
7,COc1ccc(OC)c(-n2c(SCC(C)=O)nnc2-c2cccc(S(=O)(=O)N(C)C)c2)c1,21.3% (inactive)
8,N#C/C(=C\c1ccco1)C(=O)Nn1cnnc1,1% (inactive)
9,COc1ccc(C2(NC(C)=O)CCN(C(=O)c3cccs3)CC2)cc1,-9.8% (inactive)
10,CCN(CC)CCCNC(=O)c1cc(Sc2nnc(C)s2)nc2ccccc12,-6.1% (inactive)
11,Cc1ccc(C(=O)Nc2ccccc2Sc2ccccc2)cc1,5.8% (inactive)
12,CC(C)(C)c1ccc(-n2nc(C(N)=O)c(O)cc2=O)cc1,-2% (inactive)
13,CCOC(=O)N1CCN(c2cc(NCCC(=O)O)c3c4c(onc24)-c2ccccc2C3=O)CC1,-32.6% (inactive)
14,O=C(CN1CCN(c2ccc(F)cc2)CC1)OCc1ccccc1,21.3% (inactive)
15,Cc1ccc(-n2[nH]c(C)c(/C=N/c3cccc(C)n3)c2=O)cc1,21.8% (inactive)
16,COc1ccc(NC(=O)c2ccccc2)cc1NS(=O)(=O)c1ccc(F)cc1,-5% (inactive)
17,O=C(NNc1nc2c(F)cc(F)cc2s1)c1ccccc1,30.3% (inactive)
18,Cn1c(C(=O)NCc2cccnc2)cc2sccc21,26.2% (inactive)
19,CC1CCN(C(=O)COc2ccc3ccccc3c2Br)CC1,-12.2% (inactive)
20,Cc1cccc(Cc2cnc(N3C(=N)SC(c4ccccc4)C3=O)s2)c1 (centres undefined),-7.2% (inactive)
21,CC(=O)c1c(C)nn(CCC(=O)O)c1C,18.3% (inactive)
22,CCCOc1ccc(C(=O)NNC(=S)NC(C)=O)cc1,19.1% (inactive)
